The values that follow come from PubChem BioAssay AID624126 (The Scripps Research Institute Molecular Screening Center, 2012).

Each structure is given as a SMILES string. Several values for one entry are separate records, joined by “and”; a condition that tells them apart may be missing. Identical values can stand only once. Out of some 360,000 compounds screened, about 1,400 (0.39%) were called active.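 How the source made its calls: active means activation above its plate's cutoff, the mean activation of sample wells plus 3 SD; inactive means the rest.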 Shown is part of a subset that was picked to be rich in actives.

The target in this assay is Muscarinic acetylcholine receptor M4 (Homo sapiens) (UniProt P08173). The assay can be described thus: CHRM4 PAMs potentiating acetylcholine calcium signal – CHO-K1 cells, Fluo-8 calcium fluorescence, primary screen (AID 624126). The note with it: CHO-K1 hM4/Gqi5, Fluo-8 calcium fluorescence, ACh EC20; at 3 µM; active compounds read high; 0% = ACh EC20, 100% = maximal ACh.
Sequence of Muscarinic acetylcholine receptor M4 (Homo sapiens) (P08173 whole entry, looked up): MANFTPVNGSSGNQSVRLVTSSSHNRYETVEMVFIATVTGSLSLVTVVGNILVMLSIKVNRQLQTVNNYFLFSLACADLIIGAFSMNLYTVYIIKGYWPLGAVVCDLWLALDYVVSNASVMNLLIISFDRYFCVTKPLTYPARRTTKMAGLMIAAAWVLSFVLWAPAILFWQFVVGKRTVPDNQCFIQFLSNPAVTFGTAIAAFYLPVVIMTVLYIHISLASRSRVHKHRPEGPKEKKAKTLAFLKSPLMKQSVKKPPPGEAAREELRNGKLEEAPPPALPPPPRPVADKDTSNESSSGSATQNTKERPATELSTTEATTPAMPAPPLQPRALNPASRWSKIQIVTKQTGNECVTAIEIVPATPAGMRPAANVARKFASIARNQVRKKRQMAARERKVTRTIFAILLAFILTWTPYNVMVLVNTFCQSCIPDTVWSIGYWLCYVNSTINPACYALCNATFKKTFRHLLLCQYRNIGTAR
`COc1ccccc1-n1c(=S)[nH]c2c(sc(=S)n2-c2ccc(C)cc2C)c1=O`: the activation is 2.71% (inactive).

In the case of `CCn1c(SC(C)C(=O)Nc2ccc(N3CCOCC3)cc2)nnc1-c1ccco1` (stereo unspecified), the activation was 1.69% (inactive). The value for `Cc1c(C=O)c2ccccn2c1C(=O)c1ccncc1` was 30.8% (active).

Consider `Cn1cc(CN2CCCCC2c2ccccn2)c(-c2ccc3c(c2)OCCO3)n1` (stereo unspecified), for which the activation was 5.23% (inactive). Consider `Cc1sc2ncnc(N3CCC(C(=O)NNC(=O)c4ccc(F)cc4)CC3)c2c1C`, for which the activation is -3.74% (inactive). The value for `CCOc1ccc2[nH]c(=O)c(C(c3nnnn3CCOC)N3CCOCC3)cc2c1` (stereo unspecified) was 33.2% (active); that for `CN1CCN(S(=O)(=O)c2cccc(C(=O)Nc3cccc(S(N)(=O)=O)c3)c2)CC1` was -0.95% (inactive); that for `Cc1ccc(S(=O)(=O)CCC(=O)OCc2ccccc2)cc1` was 1.2% (inactive). As for `Cc1cc(=O)[nH]c(N/N=C/c2ccc3c(c2)OCCO3)n1`, the figure is 31.5% (active). The value for `COc1ccc(N2CCN(C(c3cc4ccc(C)cc4[nH]c3=O)c3nnnn3C3CCCC3)CC2)cc1` (stereo unspecified) was -3.66% (inactive); that for `Cc1cc(NS(=O)(=O)c2ccc(NC(=O)c3cccc(OC(F)F)c3)cc2)nc(C)n1` was 3.12% (inactive); that for `C=CCOc1ccc(/C=C/C(=O)OC(C)C(=O)Nc2ccc(NC(C)=O)cc2)cc1` (stereo unspecified) was 0.99% (inactive).

With `CCOC(=O)c1ccc(S(=O)(=O)N(CCO)Cc2cc3cc(OC)c(OC)cc3[nH]c2=O)cc1`, the activation is -7.09% (inactive).

In the case of `CCC/C(C)=N\Nc1nc2c(c(=O)n(C)c(=O)n2C)n1C`, the activation was -1.33% (inactive). As for `CC(OC(=O)/C=C/c1ccccc1)C(=O)Nc1ccc(C(N)=O)cc1` (stereo unspecified), the figure is 5.82% (inactive); as for `CCCC(C)c1nnc(NC(=O)C2CC(=O)N(c3ccc(OCC)cc3)C2)s1` (stereo unspecified), 0.96% (inactive). On to `Cc1ccc(-n2ncc3c(Nc4cccc(C(=O)O)c4)ncnc32)cc1`, for which the activation was 29.6% (active). Take `Cc1cccc(N(C)C(=O)c2cc(S(=O)(=O)N3CCCCC3)c[nH]2)c1`: the activation was -3.91% (inactive). `CN1CCN(c2cc3c(cc2F)c(=O)c(C(=O)O)cn3CCF)CC1`: the activation was 8.31% (inactive). The value for `O=C(CCS(=O)(=O)c1ccccc1)NC1CCCC1` was 2.49% (inactive). For `COCCNc1ncnc2c1ncn2[C@H]1CN(CCN2CCOCC2)C[C@@H](CO)O1`, the activation was -3.76% (inactive). The value for `CC(C)NC(=O)N1Cc2cc(C(=O)NCC(F)(F)F)nc(-c3cccc(-c4cc5ccccc5o4)c3)c2[C@@H]1CCO` was 1.14% (inactive); that for `O=C(NCc1cccnc1)C12CC3CC(CC(C3)C1)C2` was -4.11% (inactive); that for `Cc1cccc2cc3c(N)c(C(=O)N4CCCc5ccccc54)sc3nc12` was -7.18% (inactive). Regarding `COc1ccc(CCNC(=O)CN2C(=O)CCSc3ccccc32)c(OC)c1`, the activation is 0.14% (inactive). The value for `O=C1CN(C(=O)COC(=O)C2CC(=O)N(Cc3ccco3)C2)c2ccccc2N1` (stereo unspecified) was 13.2% (inactive); that for `O=C(NCc1ccc2c(c1)OCO2)c1c(-c2ccsc2)sc2ccccc12` was -3.52% (inactive); that for `O=C(CN1CCCC1)Nc1sc2c(c1C(=O)Nc1ccccc1)CCCC2` was 0.04% (inactive). As for `CCOC(=O)[C@]12CCCC=C1N(Cc1ccc3c(c1)OCO3)C(=O)[C@H](CC(=O)NCc1cccs1)C2`, the figure is 23.3% (active); as for `O=C(NC1CCCCC1)C1CCCN(S(=O)(=O)c2ccc(Br)s2)C1` (stereo unspecified), -0.65% (inactive). As for `COc1ccc(-c2ccc3c(c2)C2CC3CCN2CCC#N)cc1` (stereo unspecified), the figure is -4.51% (inactive); as for `COCCn1nnnc1C(c1cc2ccc(OC)cc2[nH]c1=O)N1CCc2ccccc2C1` (stereo unspecified), -1.22% (inactive).

On to `O=C(NC1CCCC1)C(c1ccc(N2CCOCC2)cc1)N(C(=O)c1ccco1)c1ccccc1F` (stereo unspecified), for which the activation is -4.93% (inactive). As for `CCN(CC(=O)NCc1cccs1)C(=O)/C=C/c1ccc(C)cc1`, the figure is 23.5% (active).

In the case of `CCOC(=O)c1c(CN(C)C)n(-c2ccccc2)c2cc(Br)c(O)cc12`, the activation was 1.89% (inactive). As for `CCc1nnc(NS(=O)(=O)c2ccc(NC(=S)NC(=O)/C=C/c3cccs3)cc2)s1`, the figure is -0.35% (inactive); as for `Cc1cc(C)c(OCCN2CC(C)OC(C)C2)c(Br)c1` (stereo unspecified), 20.4% (active). Consider `Cn1c(SCC(=O)c2ccccc2)ncc(C(=O)Nc2ccc(F)cc2)c1=O`, for which the activation is 21.6% (active). As to `Cc1ccc(C(=O)CN2C(=O)NC3(CCc4ccccc43)C2=O)c(C)c1` (stereo unspecified), the activation is -0.51% (inactive). The value for `O=C(Nc1c(Cl)cccc1Cl)C1CCC1` was 11.8% (inactive); that for `COc1ccc(CCNC(=O)COC(=O)c2ccc[nH]c2=O)cc1` was 11.3% (inactive); that for `COc1ccc(C(=O)CN2C(=O)NC3(CCc4ccccc43)C2=O)c(OC)c1` (stereo unspecified) was 22.9% (active). The value for `CC(C)c1nc(CNC(=O)CC2C(=O)NCCN2Cc2cccc(F)c2F)cs1` (stereo unspecified) was -2.59% (inactive). As for `COc1ccc(C(=O)N/N=C2\CCS(=O)(=O)c3ccc(F)cc32)cc1OC`, the figure is 2.71% (inactive); as for `CN(c1ccc2nc3ccccc3c(=O)n2n1)C1CCCCC1`, 11.4% (inactive).

Turning to `Cc1cccc(C(C)C)c1NC(=O)COC(=O)C1CC(=O)N(Cc2ccccc2)C1` (stereo unspecified), the activation is 1.78% (inactive). With `COc1ccc(/C=C/C(=O)N2CCCC2)cc1OC`, the activation is 31.3% (active). The value for `CCOc1cc(C)c(Cl)cc1S(=O)(=O)n1nnc2ccccc21` was 6.7% (inactive); that for `S=C(NCc1ccc(Cl)cc1)NC12CC3CC(CC(C3)C1)C2` was -13.6% (inactive); that for `COc1cc(CCC(=O)OCC(=O)Nc2cccc(S(N)(=O)=O)c2)cc(OC)c1OC` was 1.58% (inactive). The value for `CC(=O)c1c(OCC(=O)N(C)C2CCCCC2)ccc2c(C)cc(=O)oc12` was 21.7% (active); that for `Cc1cc(=O)oc2c(C(=O)c3ccccc3)c(OCC(N)=O)ccc12` was -2.31% (inactive). Regarding `COC(=O)CSc1nnc(NC(=O)CCc2ccccc2)s1`, the activation was 19.8% (active).

In the case of `Cc1ccccc1NC(=O)CCOc1ccccc1`, the activation was 15.2% (active). As for `CCCc1cc(=O)[nH]c(SCC(=O)N2CCN(S(=O)(=O)c3ccc(C)cc3C)CC2)n1`, the figure is -1.77% (inactive); as for `Nc1nnc(C2CCCC2)s1`, -4.96% (inactive); as for `CCCCCN(C(=O)CCC(=O)OCC(=O)NC1CCC(C)CC1)c1c(N)n(CCCC)c(=O)[nH]c1=O` (stereo unspecified), 9.55% (inactive).

Take `CCn1cc(C(=O)NCCO)c(=O)c2cc(F)c(N3CCN(C)CC3)cc21`: the activation is -4.27% (inactive).

For the compound `CC(Nc1nc(C(F)(F)F)nc2ccccc12)c1cccs1` (stereo unspecified), the activation was -11.8% (inactive).

Turning to `Cc1ccc2cccc(O)c2[n+]1[O-]`, the activation is 16.2% (inactive). Turning to `CC(NC(=O)COc1ccccc1)C(=O)NC1=NCCS1` (stereo unspecified), the activation is 8.32% (inactive). The value for `CC(C)NC(=O)C(=O)N/N=C/c1ccco1` was 23.7% (active); that for `CCCCc1ccc(NC(=S)N2CCCC(CO)C2)cc1` (stereo unspecified) was 0.72% (inactive). As for `CN1CCN(C(=O)N2c3ccccc3CCc3ccccc32)CC1`, the figure is -20.3% (inactive); as for `COc1ccc(CCNC(=O)CCn2c(=O)oc3ccccc32)cc1OC`, 5.54% (inactive). `Cc1cc(=O)oc2c(C)c(OCC(=O)NCCN3CCOCC3)ccc12`: the activation is -1.9% (inactive).

`CC1COc2ccccc2N1C(=O)c1cccnc1Cl` (stereo unspecified): the activation is -13.4% (inactive).

`Cn1c(CCN2CCN(c3ccccn3)CC2)nc2cc(NS(=O)(=O)c3ccc(F)cc3)ccc21`: the activation is -13.9% (inactive). With `COc1ccc2c(-c3ccccc3)cc(SCC(=O)N(C)C3CCS(=O)(=O)C3)nc2c1` (stereo unspecified), the activation is -1.12% (inactive). Take `Cc1c(-c2cccc(Cl)c2)nc2ccccc2c1C(=O)OCC(=O)N(C)C1CCS(=O)(=O)C1` (stereo unspecified): the activation is 22.5% (active). The value for `C=CCOc1ccc(/C=N/n2cncn2)cc1OC` was 8.05% (inactive); that for `COC(=O)c1c(NC(=O)COc2ccc(Cl)cc2Cl)sc2c1CC(C)(C)NC2(C)C` was 14.6% (inactive); that for `O=C(Nc1ccccc1Cl)c1ccccc1S(=O)(=O)c1ccccc1[N+](=O)[O-]` was 24.3% (active). Consider `CCc1ccc(NC(=O)C(C)OC(=O)/C=C/c2cccc([N+](=O)[O-])c2)cc1` (stereo unspecified), for which the activation is 30.3% (active). Take `CCOCCCn1c(SCC(=O)Nc2cc(OC)ccc2OC)nc2ccccc2c1=O`: the activation was -0.05% (inactive). The value for `COc1cccc(CNCCc2c[nH]c3ccccc23)c1OCc1ccccc1F` was -8.42% (inactive). The value for `Cc1cc(C)c(S(=O)(=O)Nc2c(C)n(C)n(-c3ccccc3)c2=O)cc1[N+](=O)[O-]` was -0.44% (inactive); that for `N/C(=N\OC(=O)CCc1ccccc1)c1ccc(Cl)cc1` was 12.9% (inactive); that for `O=C(CNC(=O)C12CC3CC(CC(C3)C1)C2)OCC(=O)N1CCCCC1` was -2.08% (inactive). As for `CCOc1ccc(NS(=O)(=O)c2ccc(C(=O)NCC3CCCO3)cc2)cc1` (stereo unspecified), the figure is -2.16% (inactive).

Turning to `COc1ccccc1N1CCN(Cc2ccc(OC)c3ccccc23)CC1`, the activation was -3.43% (inactive).

For `Cc1cccc(OCCC(=O)Nc2ccccc2C(N)=O)c1`, the activation is 0.92% (inactive).

Take `Cc1cc(=O)[nH]c(Nc2cccc(Br)c2)n1`: the activation is -7.26% (inactive). For the compound `CCN1CCN(CC(=O)Nc2sc3c(c2C#N)CCC3)CC1`, the activation was 17.1% (active). As to `CC(=O)c1sc(N)nc1C`, the activation is 3.44% (inactive) and -1.75% (inactive). As for `CCCCN1C(=O)C(CC(=O)NCc2cccs2)CC(C(=O)N2CCCCCC2)=C1C` (stereo unspecified), the figure is 0.62% (inactive); as for `O=C(NCc1ccccc1Cl)C(=O)NCC1CCCN1S(=O)(=O)c1cccs1` (stereo unspecified), -2.08% (inactive); as for `Cc1ccc(NC(=O)C2CC2)cc1S(=O)(=O)N1CCOCC1`, 0.09% (inactive). The value for `Cc1nc2sc(C(=O)c3ccccc3)c(N)c2c2c1CCCC2` was 63% (active); that for `Cc1cc(Br)cn2c(Cc3ccsc3)c(-c3ccc(C#N)cc3)nc12` was -5.22% (inactive). The value for `Cc1cc(C)cc(C(=O)NC(=S)Nc2ccc3[nH]c(=O)[nH]c3c2)c1` was 5.23% (inactive).
